Source: PubChem
CCHF vOTU inh: CCHFV vOTU protease inhibitors, primary screen, biochemical, Pep-AMC substrate, fluorescence. Crimean-Congo hemorrhagic fever virus L polyprotein viral ovarian tumor (vOTU) protease …. inhibition, % at 11.5 µM. hit rate 0.55% among 370,000. AID 651958, 2012; in the data active = inhibition above about 30%
Sa RN4220 lethal: growth inhibition of S. aureus RN4220, primary screen, OD600. hit rate 0.33% among 330,000. 16 h. inhibition, % (test concentration not listed). AID 1259311, 2017; in the data active = inhibition above about 85%
Sa ugtP lethal: growth inhibition of ugtP-null S. aureus, primary screen, RN4220 ugtP deletion, OD600; AID 1259309, 2017; growth inhibition, % (concentration not given with the values); hit rate 0.54% among 330,000; 16 h; in the data active = growth inhibition above about 68%
VHR inh abs: VHR1 phosphatase inhibitors, primary screen, biochemical, absorbance, uHTS; Dual specificity protein phosphatase 3 (Homo sapiens), P51452; inhibition, % at 13.3 µM; hit rate 0.52% among 290,000; recombinant VHR phosphatase, pNPP absorbance; in the data active = inhibition above about 50%
Target sequence (P51452 whole entry, looked up): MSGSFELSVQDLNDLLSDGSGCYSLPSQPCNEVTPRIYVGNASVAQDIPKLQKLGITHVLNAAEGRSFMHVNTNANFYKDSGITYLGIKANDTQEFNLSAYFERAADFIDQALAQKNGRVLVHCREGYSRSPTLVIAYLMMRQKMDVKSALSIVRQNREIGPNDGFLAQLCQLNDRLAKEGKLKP
PriA SSB inh: inhibitors of Klebsiella pneumoniae PriA binding to SSB C-terminal tail, primary screen, biochemical, AlphaScreen. AlphaScreen SSBct-PriA binding, biotinylated peptide. AID 1272365, 2023. hit rate 0.6% among 430,000. inhibition, % at 33 µM; in the data active = inhibition mostly above about 37%, no sharp cut-off; inactive = mostly below about 20%
A number is an active result; 0 = inactive; - = no result shown. Hits are enriched below; roughly 1.5% of the tested compounds scored in any of these assays.

SMILES | CCHF vOTU inh | Sa RN4220 lethal | Sa ugtP lethal | VHR inh abs | PriA SSB inh
O=C(CSc1ccc(-c2ccccn2)nn1)Nc1nccs1 | 0 | 0 | 0 | 0 | 0
O=Nc1cc(CN2CCOCC2)c(O)c2ncccc12 | - | - | - | - | 0
COc1ccc2nc(N(CCN(C)C)C(=O)c3ccc(C(=O)c4ccccc4)cc3)sc2c1 | 0 | 0 | 0 | 0 | 50
COc1ccccc1CC1(C)C(=O)Nc2ccc(S(=O)(=O)NC3CCCCC3)cc21 (centres undefined) | 0 | - | - | - | -
CCOC(=O)Cc1csc(NC(=O)c2c(O)c3ccccc3n(CC(C)C)c2=O)n1 | 0 | 97 | 98 | 0 | 0
C[C@](O)(CNS(=O)(=O)c1cc2c3c(c1)CCN3C(=O)CC2)C1CC1 | - | - | - | - | 0
Cc1cccc(C)c1NC(=O)C1CCCN1S(=O)(=O)c1ccc(-c2ccc(=O)[nH]n2)s1 (centres undefined) | 0 | 98 | 99 | 0 | 0
Cc1cc(N2C(=O)C(O)=C(C(=O)c3ccco3)C2c2cccc(O)c2)no1 (centres undefined) | 0 | 0 | 0 | 0 | 0
O=C(CSc1nc2ccccc2n1S(=O)(=O)c1ccc(Br)cc1)NCc1ccccc1 | - | - | - | - | 0
CC(C)(C)c1ccc(C(=O)NC(=S)NNC(=O)c2cccs2)cc1 | 0 | 86 | 92 | 0 | 0
COc1ccc(N(CC(=O)NCCSc2ccccc2)S(C)(=O)=O)cc1 | 0 | 0 | 0 | 0 | 0
COc1ccc(-c2coc3c4c(ccc3c2=O)OCN(c2ccc(F)cc2F)C4)cc1OC | - | - | - | - | 0
O=[N+]([O-])c1ccc2c(c1N1CCCCC1)=NC1(CCCCC1)[N+]=2[O-] | 0 | 0 | 0 | 0 | 0
CCCCn1c(=O)c(C(=O)Nc2nc3ccccc3[nH]2)c(O)c2ccccc21 | - | - | - | 0 | -
O=[N+]([O-])c1cc(CN2CCN(Cc3ccccc3)CC2)ccc1Sc1ccc(Cl)cc1 | - | - | - | - | 58
COc1ccc(NC(=O)CC2Sc3ccccc3NC2=O)cc1Cl (centres undefined) | - | - | - | - | 0
CC(C)(C)c1cc([N+](=O)[O-])cc(C(C)(C)C)c1O | 0 | 88.0 | 93.0 | 0 | 0
O=C(N/N=C/c1cccc([N+](=O)[O-])c1)c1cccc2cc[nH]c12 | 0 | - | - | 52 | -
O=C(CC(=O)c1ccccc1O)c1ccc(F)cc1 | 0 | 0 | 90.1 | 0 | 0
O=C(C1CC1)N1CCN(c2ccc(O)cc2)CC1 | 0 | 0 | 0 | 56.2 | 0
CCOc1ccc(NC(=O)CC(Cc2cc(C)cc(C)c2)C(=O)O)cc1 (centres undefined) | 0 | 0 | 0 | 53 | 0
Cc1ccccc1C(=O)NC(=S)Nc1ccc(Oc2ccc(Cl)cc2)cc1 | 0 | 0 | 86 | 0 | 0
O=C(CSc1cccc2cccnc12)Nc1cc(C(=O)O)cc(C(=O)O)c1 | 0 | 0 | 0 | 0 | 75.3
O=C(CSc1ccc(-c2ccccn2)nn1)Nc1cccc([N+](=O)[O-])c1 | - | - | - | - | 48
O=C(NC(=S)Nc1ccc(Oc2ccccc2)cc1)c1ccc(Cl)cc1 | 0 | 0 | 98 | 0 | 0
SMILES | CCHF vOTU inh | Sa RN4220 lethal | Sa ugtP lethal | VHR inh abs | PriA SSB inh
Cc1ccc(C(c2ccc(C)o2)c2cccc([N+](=O)[O-])c2O)o1 | 0 | 0 | 0 | 0 | 45.1
CCc1ccccc1NC(=O)C1CCCN1S(=O)(=O)c1ccc(-c2ccc(=O)[nH]n2)s1 (centres undefined) | 0 | 96 | 88 | 0 | 0
Cc1ccc(Nc2nc(N3CCOCC3)nc(N3CCOCC3)n2)cc1 | 0 | 0 | 0 | 50.8 | 0
O=c1c2ccccc2nc(/C=C/c2ccc3c(c2)OCO3)n1-c1cccc(O)c1 | 0 | 96.5 | 93.1 | 0 | 0
Cc1sc2ncnc(N3CCN(c4ncnc5sc(C)c(C)c45)CC3)c2c1C | - | - | - | - | 0
O=[N+]([O-])c1ccc(NN=Cc2cccc(O)c2)nc1 | 0 | 0 | 0 | - | 0
O=C(C1c2ccccc2Oc2ccccc21)N1CCC(c2nc3ccccc3[nH]2)CC1 | - | - | - | - | 0
CCCS(=O)(=O)N1CCCc2cc(NS(=O)(=O)c3cc(C)c(OCC)c(C)c3)ccc21 | - | - | - | - | 0
C=CCn1c(=O)c(C(=O)NCCc2ccccc2)c(O)c2ccccc21 | 0 | 0 | 0 | 0 | 0
Cc1ccc(-c2nc(-c3ccccc3)no2)c(Cl)c1 | 0 | 0 | 0 | 0 | 104.2
COC(=O)C1=NN(c2ccc(OC)cc2)C2C(=O)N(c3ccccc3OC)C(=O)C12 (centres undefined) | 0 | 0 | 0 | 0 | 0
COc1ccc(/C=N/Nc2cc(N3CCCC3)nc(N3CCCC3)n2)cc1 | 0 | - | - | 0 | -
Cc1cccc(-n2cc(CN(C)Cc3nccn3C)c(-c3cccc(F)c3)n2)c1 | 0 | 0 | 0 | 0 | 39.1
ClC1(Cl)CC1CSc1cccc2cccnc12 (centres undefined) | - | - | - | - | 128.0
O=C(NC=NOCc1cccc(C(F)(F)F)c1)N1OC[C@@H]2COc3ccc4ccccc4c3[C@@H]21 | - | - | - | - | 45
CC(COc1ccccc1)N1CCC(CO)(Cc2ccccc2)CC1 (centres undefined) | 0 | 0 | 0 | 58 | 0
Cc1nnc(SCC2=C(C(=O)O)N3C(=O)C(NC(=O)Cn4ncc(Cl)c4C)C3SC2)s1 (centres undefined) | 0 | 99 | 99 | 0 | 0
O=C(NC1CCCCC1)C(c1ccccc1F)n1c(=O)c(-c2ccco2)nc2ccccc21 (centres undefined) | 0 | - | - | - | -
C=C(C)C(=O)Oc1ccc(N=Nc2ccc(C)cc2)ccc1=O | 0 | 0 | 99.7 | - | 0
CCOC(=O)C(C)n1cnc2c(oc3ccccc32)c1=O (centres undefined) | 0 | 0 | 0 | 51.0 | 0
COc1ccc2nc(-n3nc(C)cc3NC(=O)c3cc(C)nn3C)sc2c1 | - | - | - | - | 0
CCc1ccc(S(=O)(=O)N=C2C=C(Nc3ccc(O)cc3)C(=O)c3ccccc32)cc1 | - | - | - | - | 95
O=C(Nc1nc(-c2ccccc2)c(-c2ccccc2)o1)c1ccc(F)cc1 | 0 | 99 | 96 | 0 | 0
CC(C)OC(=O)c1cc2c(=O)[nH]c(C(Cl)(Cl)Cl)nc2o1 | 0 | 92 | 87 | 0 | 0
O=c1c2ccccc2nc(/C=C/c2ccc([N+](=O)[O-])o2)n1CCCO | 0 | 114 | 99 | 0 | 0
SMILES | CCHF vOTU inh | Sa RN4220 lethal | Sa ugtP lethal | VHR inh abs | PriA SSB inh
COc1ccc(NS(=O)(=O)c2cc(C(=O)O)ccc2C)cc1 | 0 | 0 | 0 | 0 | 0
O=C(CSc1ncc(-c2ccccc2)[nH]1)NCc1ccccc1 | - | - | - | - | 0
C/C(=N/NC(=O)c1nnn(-c2nonc2N)c1COc1ccccc1)c1ccccc1Cl | 0 | - | - | 57 | -
Cc1cc(Br)cn2c(Cc3ccccc3C(F)(F)F)c(-c3ccccc3)nc12 | 0 | - | - | - | -
Cc1ccc(/C=C2\SC(=S)N(NS(=O)(=O)c3ccc(C)cc3)C2=O)cc1 | 0 | 0 | 0 | 0 | 0
O=C(CN1CCN(Cc2ccc3c(c2)OCO3)CC1)Nc1ccc(F)cc1 | 0 | 0 | 0 | 0 | 0
COc1ccc(CNC(=O)Cn2ncn3c(cc4ccccc43)c2=O)cc1 | 0 | 0 | 0 | 0 | 0
O=C(NC(CO)CCO)c1ccccc1 (centres undefined) | - | - | - | - | 0
O=C(CC(=O)c1ccccc1O)c1cccc(F)c1 | - | 0 | 95.7 | 0 | 0
CCOC(=O)C1=C(N)n2c(s/c(=C\c3cccnc3)c2=O)=C(C(=O)OCC)C1c1cccnc1 (centres undefined) | - | - | - | 57 | -
Nc1nc(SCC(=O)Nc2nccs2)[nH]c(=O)c1NC(=O)c1ccccc1F | - | - | - | - | 0
Cc1ccccc1C(=O)NCCn1ncccc1=O | - | - | - | - | 0
CCN(CC)CCN(C(=O)c1ccc(C(=O)c2ccccc2)cc1)c1nc2c(OC)ccc(OC)c2s1 | - | - | - | - | 49
O=C(NCCC1CCCCN1S(=O)(=O)c1cccs1)C1(c2ccccc2)CCOCC1 (centres undefined) | - | - | - | - | 0
